Reference: PubChem BioAssay (NCI)
Compounds without any hit were thinned out: in the full panel of roughly 79,000, 15% have a hit. No stated cut-off is given here; in the data, active means growth inhibition above about 70%; inactive means the rest.

What was measured:
[1] = NCI Yeast Anticancer Drug Screen. Data for the rad50 strain (AID 155);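 further: 0% = growth of vehicle-only cultures of the same strain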; conditions: S. cerevisiae rad50 strain growth inhibition; at 50.0 µM; active compounds read high
Outline: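 Readout: growth inhibition relative to vehicle-treated cultures. Compound exposure was carried out in a genetically defined yeast strain deficient in DNA damage repair.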

[2] = NCI Yeast Anticancer Drug Screen. Data for the mec2-1 strain (AID 157); conditions: S. cerevisiae mec2-1 strain, at 50.0 µM, active compounds read high
Outline: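 Readout is yeast growth inhibition, normalised to vehicle-treated controls, in the mec2-1 strain exposed to compound.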

[3] = NCI Yeast Anticancer Drug Screen. Data for the sgs1 mgt1 strain (AID 161);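 further: 0% = growth of cultures given vehicle only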; conditions: S. cerevisiae sgs1 mgt1 strain, at 50.0 µM, active compounds read high
Outline: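 Growth of a repair-deficient yeast mutant was monitored after compound treatment and expressed as inhibition relative to vehicle-treated cultures.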

[4] = NCI Yeast Anticancer Drug Screen. Data for the cln2 rad14 strain (AID 165);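 further: 0% = growth equal to vehicle treated cultures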; conditions: S. cerevisiae cln2 rad14 strain, at 50.0 µM, active compounds read high
Outline: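 Relative to vehicle controls, growth inhibition of compound-treated cln2 rad14 yeast was recorded.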

[5] = NCI Yeast Anticancer Drug Screen. Data for the bub3 strain (AID 167); conditions: S. cerevisiae bub3 mutant strain, at 50.0 µM, active compounds read high
Outline: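 Readout: yeast growth inhibition, expressed relative to vehicle-only wells. The test organism is a mutant strain from a panel with lesions in DNA repair or checkpoint genes.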

[6] = NCI Yeast Anticancer Drug Screen. Data for the mlh1 rad18 strain (AID 175); conditions: S. cerevisiae mlh1 rad18 strain growth inhibition; at 50.0 µM; active compounds read high
Outline: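 Test agents were incubated with a yeast strain of defined genotype (DNA damage repair defect). Inhibition of growth was derived by comparison with vehicle-exposed cultures.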

Measured: growth inhibition

O=C(NC/C(Cl)=C/Cl)Nc1cccc2c1CCCC2
inactive: [1] -5.5% | [2] -13.2% | [3] 19.8% | [4] -10.8% | [5] 22% | [6] 3.6%

O=C(CC(=O)c1ccccc1)Nc1ccc(-c2nc3ccccc3c(=O)[nH]2)cc1
inactive: [1] 20.1% | [2] 10.5% | [3] 19.9% | [4] 1.9% | [5] 19.6% | [6] 27.7%

Cc1cc2nc(C(O)C(O)C(O)C(O)c3nc4cc(C)c(C)cc4[nH]3)[nH]c2cc1C (stereo not drawn)
inactive: [1] 18.9% | [2] 3.35% | [3] -9.2% | [4] -1.2% | [5] -8.65% | [6] -0.85%

CC12CCCCC1C1=C(CCCC1)CC2 (stereo not drawn)
inactive: [1] -4.1% | [2] -4.95% | [3] -5.35% | [4] 9.4% | [5] 6.7% | [6] -17.6%

Cc1ccccc1S(=O)(=O)N1C(=O)c2ccccc2S1(=O)=O
inactive: [1] 12.8% | [2] -13.8% | [3] 5.35% | [4] 10.2% | [5] 5.15% | [6] -13.8%

NC(=O)C(CCN1CCCCC1)c1ccccc1 (stereo not drawn)
inactive: [1] 27.2% | [2] -7.35% | [3] 7.75% | [4] 9.5% | [5] 5.45% | [6] 24.8%

COn1c2ccccc2c2c1cc1ccccc1[n+]2[O-]
inactive: [1] -7.15% | [2] -5.95% | [3] -8.9% | [4] -52.5% | [5] -9.65% | [6] -13.4%

CCN(CC)CCN1C(=O)c2cccc3c(N)c(OC)cc(c23)C1=O
inactive: [1] 47.5% | [2] -27.8% | [3] -20.8% | [4] -11.9% | [5] -24.2% | [6] -48.3%

CC(=O)/C=C(/C=N/O)c1ccccc1
inactive: [1] 10.7% | [2] -27.1% | [3] 14.2% | [4] 7.75% | [5] 10.1% | [6] -55.8%

COc1ccc2[nH]c(-c3cccc(N(C)C)c3)cc(=O)c2c1
inactive: [1] -26.1% | [2] -8.1% | [3] -12.5% | [4] -3.95% | [5] -26% | [6] -70.6%

O=C1C2C3C=C4c5ccccc5N(c5ccccc5)C4(C2C(=O)N1c1ccc([N+](=O)[O-])cc1)[C@H]1C(=O)N(c2ccc([N+](=O)[O-])cc2)C(=O)[C@@H]31 (stereo partly drawn)
inactive: [1] 14.7% | [2] 22.1% | [3] 21.9% | [4] 13.2% | [5] 28% | [6] 19.1%

C1=NN=C2C=C3CCc4ccccc4C3CC12 (stereo not drawn)
inactive: [1] 7.45% | [2] 7.25% | [3] -1.2% | [4] -16.9% | [5] -15.9% | [6] 18.6%

COc1ccc([N+](=O)[O-])cc1NS(=O)(=O)c1ccc(NC(C)=O)cc1
inactive: [1] 1.6% | [2] 18.7% | [3] -5.55% | [4] -1.25% | [5] 23.8% | [6] -19%

N#Cc1ccc(/C=N\NC(=O)CCSCCC(=O)N/N=C/c2ccc(C#N)cc2)cc1
inactive: [1] 13.2% | [2] 24.9% | [3] 7.65% | [4] 18.4% | [5] 13.1% | [6] 7.45%

NC(=O)NNC/C(Cl)=C(\Cl)C(=O)O
inactive: [1] -1.65% | [2] -19.4% | [3] 8.7% | [4] 16.9% | [5] 5.5% | [6] 2.85%

Cc1nc(C)c(N2CCN(C(=O)O)CC2)c(=O)[nH]1
inactive: [1] -23.6% | [2] -10.9% | [3] -16% | [4] 9.85% | [5] 5.15% | [6] -58.4%

Cc1ccccc1-c1nc2c([nH]1)c(=O)n(C)c(=O)n2C
inactive: [1] 32.8% | [2] -2.2% | [3] -10.2% | [4] -32.3% | [5] 0.25% | [6] 2.75%

OC1(c2ccc(-c3ccc(-c4ccc(C5(O)C(c6ccccc6)=C(c6ccccc6)C(c6ccccc6)=C5c5ccccc5)cc4)cc3)cc2)C(c2ccccc2)=C(c2ccccc2)C(c2ccccc2)=C1c1ccccc1
inactive: [1] 1.05% | [2] 4.4% | [3] 6.8% | [4] -3.9% | [5] -1.8% | [6] 2%

C=C1C(O)CCC2(C)C1CCC1C2CCC2(C)C(C(C)CCCC(C)C)CCC12 (stereo not drawn)
inactive: [1] -5% | [2] -5.35% | [3] -3.1% | [4] -39.6% | [5] -4.4% | [6] -2.45%

Oc1ccc(Cl)cc1/C=N\NC(=S)Nc1ccc2cn[nH]c2c1
inactive: [1] -2.7% | [2] 10.1% | [3] 13.9% | [4] -39.4% | [5] 20.8% | [6] 11.3%

COc1ccc(C(=O)c2ccccc2)c(O)c1
inactive: [1] 13.1% | [2] 1.8% | [3] -10.6% | [4] 4.95% | [5] 0.55% | [6] 6.9%

CCCCCCCCCCCCCCCc1cc(=O)n(-c2ccc(NC(C)=O)cc2)n1C
inactive: [1] -2% | [2] -23.8% | [3] -12.6% | [4] 3.1% | [5] -1% | [6] -9.7%

CCOC(=O)c1[nH]c(CC(=O)O)c(C(=O)OC)c1C
inactive: [1] 8.25% | [2] 14.8% | [3] 19.1% | [4] -3.5% | [5] 26.5% | [6] 7.3%

CCOC(=O)/C(O)=C(\C#N)c1cc(C)ccc1C
inactive: [1] -7.5% | [2] -14.6% | [3] -2.7% | [4] 0.45% | [5] -0.45% | [6] 10.8%

Cc1nn(C(=O)CC(=O)Nc2ccccc2Cl)c(C)c1N=Nc1ccccc1F
inactive: [1] -13.7% | [2] 4% | [3] -27.6% | [4] 21.9% | [5] 2.7% | [6] -14.6%

Cc1nc2ccccc2c(=O)n1-c1ccc(-c2nnc(Sc3nnc(-c4ccc(-n5c(C)nc6ccccc6c5=O)cc4)n3-c3ccccc3)n2-c2ccccc2)cc1
inactive: [1] 16.6% | [2] -3.35% | [3] 8.2% | [4] -17.6% | [5] 11.3% | [6] 30.1%

c1ccc2cc(SSc3ccc4ccccc4c3)ccc2c1
inactive: [1] -30.1% | [2] -23.8% | [3] -15.9% | [4] 0.1% | [5] -17.2% | [6] -4.85%

Cc1ccc(NC(=S)NC(=O)c2ccccc2)cc1
inactive: [1] 10.9% | [2] 4.95% | [3] 8.7% | [4] -55.7% | [5] 3.3% | [6] 24.4%

C[n+]1cccc2cccc(N)c21
inactive: [1] 22.1% | [2] 0.1% | [3] 11.3% | [4] -5.65% | [5] 15.5% | [6] 5.6%

CSSC(SC)SC
inactive: [1] 31.9% | [2] -7.85% | [3] 13.6% | [4] -21.1% | [5] -11.6% | [6] 29.6%

CC1(C)CNC[C@@](C)(O)C(=O)NC(C)(C)CNC[C@@](C)(O)C(=O)N1
inactive: [1] 9.75% | [2] 5.75% | [3] -32.6% | [4] 4.7% | [5] -46.3% | [6] -9.2%

CC(C)c1ccc(C(C)(C)O)cc1
inactive: [1] 4.75% | [2] 15.7% | [3] -19.8% | [4] -7.8% | [5] -6.8% | [6] -17.6%

CC(=O)NS(=O)(=O)c1ccc(NC(=O)COC(=O)c2cccc3c(=O)c4ccccc4[nH]c23)cc1
inactive: [1] -33.1% | [2] 5% | [3] -48.6% | [4] 7.1% | [5] -28.6% | [6] -23.6%

N#CC(=Nc1ccccc1)c1cccc(Br)c1
inactive: [1] 34.5% | [2] 5.05% | [3] 18.9% | [4] 15.4% | [5] 21.4% | [6] 28.4%

Cc1ccc(S(=O)(=O)CCC(=O)c2ccccc2)cc1
inactive: [1] 9.3% | [2] 16% | [3] 0.95% | [4] 1.3% | [5] 3.25% | [6] 14.6%

Cc1ccc(S(=O)(=O)N/N=C/c2ccccc2)cc1
inactive: [1] 5.7% | [2] -0.5% | [3] 3.2% | [4] -27.6% | [5] 8.7% | [6] 7.35%

CCSC(=S)S
inactive: [1] -0.35% | [2] -23% | [3] -12.2% | [4] 7.15% | [5] 0.25% | [6] -0.3%

FC(F)(F)C1(C(F)(F)F)OS2(OC(C(F)(F)F)(C(F)(F)F)c3ccccc32)c2ccccc21
inactive: [1] 0.5% | [2] 3.4% | [3] 3.3% | [4] -22.9% | [5] -1.1% | [6] -5.1%
